esBAF inh: Bmi1 luciferase reporter increase in mESCs, primary screen, esBAF inhibitor project, mouse ES cells, Bmi1 luciferase knock-in, single point; 24 h; 100% = twice the neutral-well signal; 350,000 compounds, 2% hits; reporter increase, % at 12.5 µM; in the data active means activation above about 40%; inconclusive means no clear call, values can overlap the other calls;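 further: 0% = median of the plate's neutral control wells and 100% = double that signal; a rise in the Bmi1 reporter signal indicates esBAF inhibition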
EBV LMP1 NFkB: EBV LMP1-driven NF-kappaB luciferase reporter inhibitors, primary screen, cell-based, luminescence, single point | LMP1-induced NF-kappaB luciferase reporter cells | inhibition, % at 12.5 µM | 350,000 compounds, 0.69% hits; in the data active means inhibition above about 41%; inconclusive means no clear call, values can overlap the other calls;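 further: 0% = neutral control wells and 100% = reference inhibitor control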
Wnt act: Wnt/beta-catenin pathway activators, primary screen, cell-based, plate reader, single point. AID 743398, 2014. 300,000 compounds, 1.2% hits. activation, % at 9.35 µM. Wnt/beta-catenin reporter cell assay, activator; in the data active means activation above about 30%, passing the limit was not always enough; inconclusive means no clear call, values can overlap the other calls;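 further: 0% = neutral control wells and 100% = positive control wells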
MITF act: activators of MITF-driven TRPM1 promoter reporter, primary screen, cell-based, SK-MEL-5, luciferase, single point. SK-MEL-5 TRPM1-promoter luciferase, 24 h; % of positive control, neutral wells = 0. activation, % at 12.5 µM. 300,000 compounds, 0.75% hits. AID 588334, 2011;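 active means mean activation of at least 80% with every replicate also reaching 80%; inconclusive means mean reaches 80% but some replicate falls short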;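 further: 0% = neutral control wells and 100% = parthenolide positive control wells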
MITF TRPM1 inh: inhibitors of MITF-dependent TRPM1 promoter reporter, primary screen, cell-based, SK-MEL-5, single point, luciferase; SK-MEL-5 TRPM1 promoter luciferase, 24 h; inhibition, % at 12.5 µM; 330,000 compounds, 0.83% hits;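 active means mean inhibition across replicates of 60% or more, whatever share of single replicates reaches that level; inconclusive means some that reach 60%, reason not given; inactive means mean inhibition across replicates below 60%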
C2C12 statin: suppressors of statin myotoxicity in C2C12 myotubes, primary screen, cell-based, single point, plate reader | C2C12 myotubes + simvastatin, ATP luminescence, 48 h; scaled: DMSO 0, geranylgeraniol control 100 | rescue of ATP level, % at 7.49 µM | 330,000 compounds, 0.78% hits | AID 602340, 2012;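 active means mean ATP rescue above about 67%, or every replicate alone reaching that limit, limit read from the data, passing the limit was not always enough; inconclusive means no clear call, values can overlap the other calls; inactive means mean under the limit and some replicate under it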;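 further: myotubes were challenged with 10 µM simvastatin during compound exposure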
* marks the source's active call; other numbers are inactive results. Only some compounds are listed: those with a hit (about 4% of all), similar ones and a draw of the others.

How did Cc1nn(-c2ccccc2)c(Cl)c1C(=O)N1CCN(c2ncnc3c2cnn3-c2ccccc2)CC1 do in these assays?
esBAF inh: 9; EBV LMP1 NFkB: 53*; MITF act: -50; MITF TRPM1 inh: 51; C2C12 statin: 13

Results for COc1cccc(/C=C2\CCc3ccccc3C2=O)c1 ?
esBAF inh: 42; EBV LMP1 NFkB: -15; Wnt act: 35*; MITF act: 66; MITF TRPM1 inh: -75; C2C12 statin: -1

What do the screens show for `C/C(=N/OC(=O)c1ccccc1Br)c1ccc(C)cc1`?
esBAF inh: 64*; EBV LMP1 NFkB: -29; Wnt act: 1; MITF act: 44; MITF TRPM1 inh: -38; C2C12 statin: 1

Results for C#CCOCCOCCOCCNc1nc(N2CCN(C(=O)CCCCCCCCCCNC(=O)[C@@H]([C@H](C)O)n3cc(C)nn3)CC2)nc(N2CCN(C(=O)CCCCCCCCCCNC(=O)[C@@H]([C@H](C)O)n3cc(C)nn3)CC2)n1 ?
esBAF inh: 7; EBV LMP1 NFkB: -23; Wnt act: -3; MITF act: -36; MITF TRPM1 inh: 36; C2C12 statin: 77*

How did C[C@@H]1CN([C@H](C)CO)C(=O)c2cccc(NS(C)(=O)=O)c2O[C@H]1CN(C)C(=O)Nc1ccc(F)cc1 do in these assays?
esBAF inh: 5; C2C12 statin: -37

How did CCCCN(C(=O)C1CC(=O)N(c2ccc3c(c2)OCCO3)C1)c1c(N)n(CC(C)C)c(=O)[nH]c1=O (configuration not stated) do in these assays?
esBAF inh: 6; EBV LMP1 NFkB: 0; Wnt act: 0; MITF act: -6; MITF TRPM1 inh: 3; C2C12 statin: 1

What do the screens show for `COc1ccc(-n2nc3c(N4CCC(C(=O)NCc5ccccc5C)CC4)nnc(C)c3c2C)cc1`?
esBAF inh: 3; EBV LMP1 NFkB: -5; MITF act: -85; MITF TRPM1 inh: 85*; C2C12 statin: -103

How did CCC(/C=C1\Sc2ccc(OC)cc2N1CCO)=C\c1sc2ccc(OC)cc2[n+]1CCO do in these assays?
esBAF inh: -26; EBV LMP1 NFkB: 46*; Wnt act: -1; MITF act: -96; MITF TRPM1 inh: 96*; C2C12 statin: -117

What do the screens show for `COc1ccc(CCNC(=O)c2nonc2N)cc1`?
esBAF inh: 48*; EBV LMP1 NFkB: 0; Wnt act: 9; MITF TRPM1 inh: -21; C2C12 statin: -7

How did Cc1cccc(S(=O)(=O)N2CC[C@@H]3[C@@H](CO)N(C)c4ccc(Br)cc4[C@@H]32)c1 do in these assays?
esBAF inh: -2; C2C12 statin: 61

Results for O=C(CNC(=O)c1ccccc1F)Nc1ccncc1 ?
esBAF inh: 11; EBV LMP1 NFkB: 5; Wnt act: 0; MITF act: -6; MITF TRPM1 inh: 3; C2C12 statin: -7

Results for CC(C)(C)C(=O)Nc1ccc(C(=O)NCc2cccnc2)cc1 ?
esBAF inh: 5; EBV LMP1 NFkB: 1; MITF act: 13; MITF TRPM1 inh: -15; C2C12 statin: 114*

What do the screens show for `O=C(CN1CCOCC1)N[C@H]1CC[C@@H](CCNC(=O)C2CCCC2)O[C@H]1CO`?
esBAF inh: -2; C2C12 statin: -6

What do the screens show for `Cc1ccc(OCc2nc(-c3ccccc3)no2)c(C)c1`?
esBAF inh: 64*; EBV LMP1 NFkB: -82; MITF act: 80; MITF TRPM1 inh: -73; C2C12 statin: 13

What do the screens show for `O=C1C(=Cc2ccco2)CCCC1=Cc1ccco1`?
esBAF inh: 57*; EBV LMP1 NFkB: -36; Wnt act: 3; MITF act: 53; MITF TRPM1 inh: -57; C2C12 statin: 2

How did COc1ccc(NC(=O)O/N=C/c2c(C)nn(C(C)(C)C)c2C)cc1 do in these assays?
esBAF inh: 14; EBV LMP1 NFkB: -17; Wnt act: 5; MITF act: 70; MITF TRPM1 inh: -70; C2C12 statin: 0

Results for Oc1ccc(Nc2ccc3ccccc3c2)cc1 ?
esBAF inh: 49*; Wnt act: 0; C2C12 statin: 3

Results for CN(C)S(=O)(=O)c1cccc(NC(=S)NC23CC4CC(CC(C4)C2)C3)c1 ?
esBAF inh: -4; EBV LMP1 NFkB: 9; Wnt act: -2; MITF act: -1; MITF TRPM1 inh: 1; C2C12 statin: -1

How did COc1ccc(Oc2nccc(-c3ccc(F)cc3)c2C#N)cc1 do in these assays?
esBAF inh: 36; EBV LMP1 NFkB: -12; MITF act: 34; MITF TRPM1 inh: -34; C2C12 statin: -24

Results for CCn1c(C(=O)NC2CCC(C)CC2)cc2sccc21 (configuration not stated) ?
esBAF inh: 52*; EBV LMP1 NFkB: -33; Wnt act: 16; MITF act: 92*; MITF TRPM1 inh: -93; C2C12 statin: 0

What do the screens show for `O=C1C(CCc2ccccc2)ON=C(c2cnccn2)N1Cc1ccc(F)cc1` (configuration not stated)?
esBAF inh: 2; Wnt act: -1; C2C12 statin: -18

What do the screens show for `COc1cccc(N=Nc2c(=O)[nH]n3c(=O)cc(C)[nH]c23)c1`?
esBAF inh: 3; EBV LMP1 NFkB: -2; Wnt act: 0; MITF act: -16; MITF TRPM1 inh: 14; C2C12 statin: 94*

How did COC(=O)c1ccc(CNC(=O)COC(=O)/C=C/c2ccc(O)c(OC)c2)cc1 do in these assays?
esBAF inh: -8; EBV LMP1 NFkB: 4; Wnt act: -1; MITF act: 1; MITF TRPM1 inh: 3; C2C12 statin: 5

Results for O=C(CSc1nc2nccnc2c(=O)n1Cc1cccs1)Nc1ccccc1 ?
esBAF inh: 11; EBV LMP1 NFkB: -7; Wnt act: -2; MITF act: -1; MITF TRPM1 inh: -2; C2C12 statin: -2

How did C/C(=N/Nc1nc(-c2ccc(Cl)cc2)cs1)c1cccs1 do in these assays?
esBAF inh: 17; EBV LMP1 NFkB: -29; Wnt act: -4; MITF act: 31; MITF TRPM1 inh: -31; C2C12 statin: 144*

What do the screens show for `Cc1cc(C(=O)CN2C(=O)NC3(CCCCC3)C2=O)c(C)n1Cc1ccc2c(c1)OCO2`?
esBAF inh: 51*; EBV LMP1 NFkB: -6; MITF act: 32; MITF TRPM1 inh: -29; C2C12 statin: 40

How did CCOC(=O)c1sc(N(Cc2ccccc2)C(=O)COC(=O)c2ccccc2O)nc1C do in these assays?
EBV LMP1 NFkB: 9; Wnt act: -2; MITF act: 10; MITF TRPM1 inh: -13

What do the screens show for `Cc1cc(C)nc(-n2nc(C)c3c(C(F)(F)F)cc(=O)[nH]c32)n1`?
EBV LMP1 NFkB: -13; Wnt act: -7; MITF act: -1; MITF TRPM1 inh: 0

Results for N#CC(C#N)=C(Nc1ccc(F)cc1)SCc1cccc(Br)c1 ?
EBV LMP1 NFkB: inconclusive; Wnt act: -11; MITF act: -63; MITF TRPM1 inh: 63*
